Source: PubChem BioAssay AID1345083 (National Center for Advancing Translational Sciences (NCATS), 2018)
The whole screen tested about 94,000 compounds, of which about 6,200 (6.6%) were called active. About 31% were inconclusive and are not listed. The sample holds actives, similar compounds and a random draw of the others, so the mix is not that of the screen. A number with no mark means an inactive call. The call rests on the fitted dose curve; in most records, active means well fitted inhibition curve with a large enough effect; inconclusive means small, poorly fitted or top-dose-only effect; inactive means flat fitted curve, though single readings scatter.

Assay: Cytotoxic Profiling in HEK 293 Cell Line of Diverse Libraries Using Quantitative High-Throughput Screening; further: nearly all actives have a fitted effect of over 60% in size
Details: HEK 293 viability, ATP luminescence (CellTiter-Glo), 48-72 h; series mostly up to 115 µM; activity change, negative = cytotoxicity: at the top concentration
Method in brief: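 Cytotoxicity was scored by loss of ATP-coupled luminescence (CellTiter-Glo) in HEK 293 cells. Compound treatment ran 48 or 72 hr at 37 degree Celsius, 5% CO2, 95% humidity.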
On the % scale 0 is the no-effect control and ±100 the full control effect; potency means the concentration at half of the fitted maximal effect.

SMILES | Potency | activity change, negative = cytotoxicity | outcome
COCCNC(=O)[C@@H]1C[C@H](Oc2ccccc2)CN1C(=O)c1ccccn1 |  | -0.692% | 
O=C(NCc1ccccc1F)C1(c2ccc(Cl)cc2)CCOCC1 |  | -17.4% [at 172 µM] | 
CC1=C[C@@H](CNC(=O)CC2(CC(=O)O)CCCC2)[C@H](C(C)C)C[C@H]1Cc1nc2c(C)cccc2[nH]1 |  | -24.7% | 
COc1ccc(N2C(=O)CSC23CCN(C(=O)c2ccc(C)cc2)CC3)cc1 |  |  | inactive
Cc1ccc(N2Cc3c(NCC4CC4)ncnc3N(C)CC2=O)cc1 |  | -6.31% [at 172 µM] | 
O=C(c1ccccc1)N1CCOc2ccc(CN3CCc4ccccc4C3)cc2C1 | 44.7 µM (active) |  | 
COc1ccccc1NC(=O)N1CCC2(CCNC(=O)CC2)CC1 |  | -2.63% | 
O=C(C1CCCCC1)N1CC2(Cc3ccccc3NC2=O)C1 |  | -17.9% | 
N#Cc1ccc(CN2CCC3(Cc4ccccc4NC3=O)C2)cc1 (stereo not drawn) | 89.1 µM (active) |  | 
O=C1NCCCCCCN(S(=O)(=O)c2cccs2)[C@H]2CCCC[C@@H]12 |  | -15% | 
COc1ccc(N2CC(c3noc(-c4ccc(C(C)(C)C)cc4)n3)CC2=O)cc1 (stereo not drawn) | 44.7 µM (active) |  | 
O=C(Cc1ccc(F)cc1)NC1CCN(c2cc(-c3ccc(Cl)cc3)[nH]n2)CC1 |  | 1.39% | 
COCC(=O)NC[C@@H]1C=C(C)[C@H](CC(=O)Nc2ccccn2)C[C@H]1C(C)C |  | -20.1% [at 172 µM] | 
Cc1cc(C)n(-c2ccc(NC(=O)CC[C@H]3NC(=O)c4ccccc4NC3=O)cc2)n1 |  | 0.189% | 
COCCCN(CCC(=O)NCc1ccc(F)cc1)C(=O)c1cc(C)oc1C |  | -6.59% | 
CCNC(=O)N1C[C@@H]2OCC(=O)N(Cc3ccc(F)cc3)[C@@H]2C1 |  | -7.12% [at 172 µM] | 
O=C1CC(c2ccccc2)N(Cc2ccncc2)CCCN(C(=O)COc2ccccc2)CCN1 (stereo not drawn) |  |  | inactive
O=C(NCC1CCCO1)c1csc(N2CCN(c3ccccc3F)CC2)n1 (stereo not drawn) | 89.1 µM (active) |  | 
COc1ccc(-n2nc(-c3ccccc3)n(CC(=O)N(C)CC(C)C)c2=O)cc1 |  | -13.5% | 
COc1ccc(Nc2cc3c(nc2-c2ccccc2)nc(C(=O)NCCN(C)C)n3C)cn1 |  | -23.9% | 
O=C(N1CCCC1c1nc(CCOCC2CC2)no1)C1(c2ccccc2)CC1 (stereo not drawn) |  | -12.4% | 
Cc1csc(CCNC(=O)C[C@H]2NC(=O)c3ccccc3NC2=O)n1 |  | -0.645% | 
O=C(c1ccc(F)cc1)N1CCC2(CC1)CCN(Cc1cccs1)c1ccccc1O2 | 44.7 µM (active) |  | 
COc1ccc(CC(=O)N2CCC(Cc3nc(C(C)C)no3)CC2)cc1Cl |  | -27.9% | 
CC(c1cccs1)N(C)[S+](=O)([O-])c1cccc(C(F)(F)F)c1 (stereo not drawn) |  | -22.4% | 

SMILES | Potency | activity change, negative = cytotoxicity | outcome
CN1CC2(CCN(C(=O)c3ccncc3)CC2)CC1C(=O)N1CCOCC1 (stereo not drawn) |  | -3.04% | 
CCN(CCn1cccn1)Cc1cnc(S(=O)(=O)Cc2ccccc2)n1CC(C)C |  | -18.6% | 
O=C(Cc1cccnc1)N1CCCC(c2nc(CCOCC3CCCC3)no2)C1 (stereo not drawn) |  | -14.1% | 
O=C(NCc1ccc(F)c(F)c1)c1ccc2nnc(-c3cccnc3)n2c1 |  | -3.74% | 
COc1ccccc1Nc1ccnc(N2CCC(C(=O)NCc3ccc(C(F)(F)F)cc3)CC2)n1 | 31.6 µM (active) |  | 
CC(=O)N1CCOc2ccc(CCC(=O)NCc3nc4ccccc4n3C)cc2C1 |  | -7.53% | 
Cc1ccc(S(=O)(=O)N(C)Cc2ccccc2C(F)(F)F)cc1 | 70.8 µM (active) |  | 
COCCNC(=O)C1COC2(CCN(C(=O)c3ccc(F)cc3)CC2)N1C(=O)c1ccccc1C (stereo not drawn) |  | -16.6% | 
Cc1nn(-c2ccccc2)c2c1C(C(C)C)N(C1CN(C(=O)c3ccc(Cl)nc3)C1)C2=O (stereo not drawn) |  |  | inactive
CNC(=O)c1cc(C2CC2)nc2c1c(C1CCN(C(=O)C(C)C)C1)nn2C (stereo not drawn) |  | -22% | 
COCc1cc(C[C@@H]2CC[C@H](O)[C@@H](CN(C)C)O2)no1 |  | 2.42% [at 230 µM] | 
CCN1c2cc(C(=O)Nc3ccc(SC)cc3)ccc2C(=O)N2CCCCCC21 (stereo not drawn) | 22.4 µM (active) |  | 
O=C(Nc1cccc(-n2cccn2)c1)C1CCCN(C2CCN(Cc3ccco3)CC2)C1 (stereo not drawn) |  | -1.69% | 
CCC(CC)C(=O)N[C@H]1C[C@@H](Cc2cc(COc3ccccc3)on2)C1(C)C | 31.6 µM (active) |  | 
COc1ccc(-c2ccc3c(n2)CN(CCOc2ccccc2)C(=O)CO3)cc1F | 79.4 µM (active) |  | 
Cc1ccc(-c2cccc(CN3CCCC(NC(=O)c4ccc(Cl)cc4)C3)c2)cc1Cl (stereo not drawn) |  | 1.69% | 
CCOCC(=O)N1[C@@H]2CC[C@H]1CC(NC(=O)c1ccc(F)cc1)C2 (stereo partly drawn) |  | 3.15% | 
COc1ccc(C(=O)N2CC(c3nnc(-c4ccncc4)o3)C3(CCOCC3)C2)cn1 (stereo not drawn) |  |  | inactive
CN1c2cc(C(=O)Nc3ccccc3)ccc2C(=O)N2CCCCCC21 (stereo not drawn) | 79.4 µM (active) |  | 
CCC(CC)N1CCN(C(=O)c2ccc3c(c2)N(S(C)(=O)=O)CC3)CC1 |  | -6.68% | 
CCCNC(=O)N1CCCC1c1nc(C2CCOCC2)no1 (stereo not drawn) |  | -1.86% | 
CCOc1ccccc1C(=O)N1CCC(Oc2ncccc2C(=O)N(C)C)C1 (stereo not drawn) |  | -24% | 
Cn1ncc2c(C(=O)N3CCN(c4ncccn4)CC3)cc(-c3ccc(C(F)(F)F)cc3)nc21 | 50.1 µM (active) |  | 
COc1ccccc1-c1ccc(C(=O)O)cc1 |  | -1.49% [at 172 µM] | 
CCc1cccc(C)c1NC(=O)CN1C(=O)C(c2ccccc2)=NC12CCCC2 |  | -26% | 

SMILES | Potency | activity change, negative = cytotoxicity | outcome
COc1ccc(OC)c(NC(=O)C2CCN(c3cc(C(F)(F)F)ncn3)CC2)c1 |  | -13.9% | 
Cc1noc(C)c1S(=O)(=O)N1CCCN(c2nc3ncccc3o2)CC1 |  | 0.408% | 
COC(=O)N1CCN2C[C@@H](C(N)=O)[C@H](c3ccccc3)[C@H]2C1 |  | -27.2% | 
CCOC(=O)C1=CN(CC(=O)Nc2ccccc2F)S(=O)(=O)N=C1C |  | 9.12% | 
COc1ccc(S(=O)(=O)N2[C@@H]3CC[C@H]2CC(NC(=O)c2ccncc2)C3)cc1 (stereo partly drawn) |  | -14.8% | 
COC[C@H]1CCCN1Cc1nc(C2(O)CCN(CC3CCCCC3)CC2)cs1 |  |  | inactive
COc1cccc(NC(=O)c2c(OC)cc(=O)n3c2CCCC3)c1 |  | -19.1% | 
CN(Cc1ccccc1)C(=O)C[C@@H]1CCNC[C@@H]1Cc1cc(-c2ccc(C(C)(C)C)cc2)on1 | 14.1 µM (active) |  | 
CCOC(=O)[C@@H]1[C@@H](OC)C(=O)N(Cc2ccccc2)C12CCN(C(=O)c1ccc(F)cc1)CC2 |  | -20.8% | 
O=C(NCCCc1ccccc1)c1n[nH]c2c1CN(C(=O)C1CC1)CC2 | 11.2 µM (active) |  | 
CC(C)(C)c1cc(CC2(NCc3ccc(C#N)cc3)COC2)no1 |  | -28.2% [at 172 µM] | 
COc1ccccc1N1CCN(C(=O)Cn2c(N3CCc4ccccc4C3)nc(C)cc2=O)CC1 | 35.5 µM (active) |  | 
CN1C[C@@H](NC(=O)COc2ccccc2)C[C@H]1c1nc(-c2ccc3c(c2)OCO3)no1 | 100 µM (active) |  | 
CC(C)CNC(=O)c1nc2sccn2c1-c1ccncc1 |  |  | inactive [at 172 µM]
O=C1NC2(Cc3ccccc31)CN([S+](=O)([O-])c1cccc(C(F)(F)F)c1)C2 |  | -6.46% | 
Cc1cccc(-c2noc([C@@H]3Cc4nc[nH]c4CN3C(=O)Nc3ccccc3)n2)c1 |  | -25.2% [at 172 µM] | 
Cc1ccc(CN2CCN(c3nc4ccccc4o3)CC2CCO)cc1 (stereo not drawn) | 44.7 µM (active) |  | 
O=C(c1cnccn1)N1CCC(NCc2cc3n(n2)CCCNC3)CC1 |  | -0.759% | 
COc1cc(=O)n2c(c1C(=O)Nc1cc(C)ccc1C)CCCC2 |  | 5.72% | 
O=C1Cc2c(-c3ccc(CO)cc3)n[nH]c2CN1CC1CCOCC1 |  | -27.8% [at 172 µM] | 
COc1ccc(F)cc1-c1ncc2c(n1)OCCN(CC1CC1)C2=O |  | -11.4% [at 172 µM] | 
O=C(Cc1cccc(F)c1)N1CC(CNC(=O)N2CCCC2)C2(CCOCC2)C1 (stereo not drawn) |  | -9.03% | 
COCC(=O)N1CCC(C(=O)N2CCCC(c3nc4ncccc4[nH]3)C2)CC1 (stereo not drawn) |  | -0.191% | 
CCN(C1CCOCC1)C1CN(C(=O)C2CCC2)C1 |  | -1.75% | 
COCCNC(=O)CC[C@]12CC[C@](C)(O)C[C@H]1C(C)(C)C[C@@H]2NC(=O)c1ccco1 |  | 1.79% [at 172 µM] | 

SMILES | Potency | activity change, negative = cytotoxicity | outcome
O=C(NC1CCCCC1)N1CCCCC1c1noc(COCC2CC2)n1 (stereo not drawn) |  | -29.1% | 
CCN(CC)c1ncccc1CNC(=O)Nc1ccc2c(c1)OCO2 |  | -14.6% | 
CS(=O)(=O)N1CCCN(C(=O)Cc2cccc(F)c2)CCNC(=O)CC1c1ccccc1 (stereo not drawn) |  | -0.201% | 
O=C1c2c(nc(COc3ccccc3)n2Cc2ccccc2)NCCN1Cc1cccc(Cl)c1 | 31.6 µM (active) |  | 
CCn1cnnc1CC1CCN(C(=O)C2CCN(Cc3nc(-c4cccc(C)c4)oc3C)CC2)CC1 |  | -24.6% | 
Cc1cccc2c(C3CCN(S(=O)(=O)c4cc(Cl)cc(Cl)c4)CC3)c[nH]c12 | 25.1 µM (active) |  | 
O=C(NC1CCCc2c1[nH]c1c(Cl)cccc21)c1ccco1 (stereo not drawn) | 44.7 µM (active) |  | 
COc1ccc(-c2ccc(C(=O)NCc3ccc(F)cc3)cc2)nn1 |  | -8.21% [at 172 µM] | 
COCCC(=O)N1CCC2(CCC2NC(=O)COC)CC1 (stereo not drawn) |  | -14.6% | 
CC(=O)Nc1ccc2c(c1)nc1n2[C@@H](CNCc2ccncc2F)COC1 |  | 4.05% [at 172 µM] | 
O=C(NCCn1cccc1-c1nc(-c2ccc3c(c2)OCO3)no1)c1cccc(F)c1 |  | -25.2% | 
COc1ccccc1C(=O)N1CCCN(c2nnc3ccccn23)CC1 |  | -2.9% | 
NS(=O)(=O)c1ccc(F)c(C(=O)N[C@@H]2c3ccccc3C[C@@H]2O)c1 |  | -0.467% | 
Cc1nnc2ccc(N3CCC(NC(=O)c4ccccc4Cl)C3)nn12 (stereo not drawn) |  | -3.86% | 
O=C(CCC1CCN(S(=O)(=O)c2ccccc2)CC1)NCc1ccccn1 |  | -11.2% | 
C=C(C)CCC(C)N1CCC(N2CCC(C(=O)NCc3ccccn3)CC2)CC1 (stereo not drawn) |  | -4.18% | 
CCOc1ccc(NC(=O)N2CCC3(CC2)SCC(=O)N3Cc2ccco2)cc1 |  | -2.92% | 
CN1CCCN(C(=O)c2ccccc2)c2ccccc21 |  | -19.7% | 
CC(C)CN1C(=O)COC[C@@H]1[C@H](O)c1ccc(NC(=O)Cc2ccccc2)cc1 |  | -0.865% [at 172 µM] | 
CCC(C(=O)NCCn1ccn2nc(-c3ccc(F)cc3)cc2c1=O)c1ccccc1 (stereo not drawn) | 20 µM (active) |  | 
CCOc1ncccc1C(=O)N1CCN(Cc2ccccc2)CC(O)C1 (stereo not drawn) |  | -16.2% | 
CN1C[C@@H](NC(=O)c2ccc(C#N)cc2)C[C@H]1c1nc(-c2ccc(OC(F)(F)F)cc2)no1 | 22.4 µM (active) |  | 
CN1C[C@H](NS(C)(=O)=O)CCC[C@@H](C(=O)N(C)Cc2cccnc2)CC1=O |  | 1.06% [at 172 µM] | 
